Experimental findings from PubChem BioAssay AID2782 (National Center for Advancing Translational Sciences (NCATS), 2010) are described below.

Results filed as inconclusive are left out. Where a call stands in place of a potency, no number is given. Activity calls are given as the source filed them. The call rests on the fitted dose curve; in most records, active means well fitted inhibition curve with a large enough effect in the polarisation, with a control signal flat (not every such curve was filed as active); inconclusive means small, poorly fitted or top-dose-only effect, or effect the other way, or a change in a side signal; inactive means no such curve, though single readings can be large or run the other way; the % refers to the polarisation.
Potency means the concentration at half of the fitted maximal effect.

The test can be described thus: Confirmation of Inhibitors Targeting the Menin-MLL Interaction in MLL Related Leukemias: Competition With Texas Red Labeled MLL-derived Mutant Peptide. The note with it: fluorescence polarization, Texas Red MLL peptide displacement; series mostly up to 94.6 µM. The essentials: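 FP competition using menin at 200 nM with Texas Red-labeled mutant MLL peptide (50 nM) plus fluorescein MLL-w.t. peptide (25 nM) in 50 mM Tris-HCl pH 7.5, 50 mM NaCl, 1 mM DTT, 0.05% BSA; compound added, 1 hr ambient; polarization read per label.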
Take `Cc1cc2c(c(=O)n1Cc1ccccc1)C1O[C@](c3ccsc3)(Cc3cc(C#N)ccc31)O2`: the Potency entry was “inactive”.

Consider `CC(c1cc2ccccc2s1)N(O)C(N)=O` (centres undefined), for which the Potency result was “inactive”.

With `O=S(=O)(NCCc1c[nH]c2ccccc12)c1ccccc1`, the Potency result was “inactive”.

Regarding `COc1ccc(CNC(=O)C(c2ccc(O)cc2)N(Cc2ccco2)C(=O)c2snc(C(N)=O)c2N)cc1` (centres undefined), the Potency result is “inactive”.

In the case of `N=C1c2ccccc2CN1c1ccc(N2CCOCC2)c(S(=O)(=O)Nc2ccc(Cl)cc2)c1`, the Potency was 141 µM (active).

Turning to `CC(c1ccncn1)N(C)Cc1nc(-c2ccc(C(F)(F)F)cc2)no1` (centres undefined), the Potency entry is “inactive”.

`Cc1nc(C)c(-c2ccc(SCc3ccccc3F)nn2)s1`: the Potency entry was “inactive”.

In the case of `CN(C)C(CNc1ncnc2sc3c(c12)CCCCC3)c1ccco1` (centres undefined), the Potency was 141 µM (active).

For `COc1cc(SC)ccc1C(=O)Nc1cccc(C2OCCCO2)c1`, the Potency entry was “inactive”.

Turning to `COc1ccccc1N(CC1CO1)S(=O)(=O)c1ccccc1` (centres undefined), the Potency result was “inactive”.

`CCOC(=O)N1CCN(C(=O)c2oc3ccc(S(=O)(=O)N(CC)CC)cc3c2C)CC1`: the Potency result is “inactive”.

`Cc1cc2c(N)cccc2nn1`: the Potency was 141 µM (active).

As for `O=C(C1CCCN(Cc2cccc(Cl)c2)C1)N1CCCCC1` (centres undefined), the Potency entry is “inactive”.

For `NC(=O)[C@@H]1CCCNc2c(I)cc([N+](=O)[O-])cc2C(=O)N[C@@H](CCCN=C(N)N)C(=O)N[C@@H](CCCN=C(N)N)C(=O)N1`, the Potency is 141 µM (active).

With `COc1ccc(NC(=O)NC2(C(=O)N3CCOCC3)CCCCC2)cc1`, the Potency result was “inactive”.

As to `CC1CN(c2c3c(nc4ncnn24)CCCC3)CC(C)O1` (centres undefined), the Potency entry is “inactive”.

Take `COc1cccc(NC(=O)N2CCCc3ccccc32)c1`: the Potency result is “inactive”.

Turning to `O=C(N1CCOCC1)N1CCN(S(=O)(=O)c2ccc(Cl)cc2)CC1`, the Potency result was “inactive”.

Consider `COc1cc2c(cc1NC(=S)NC(=O)c1c(OC)cccc1OC)oc1ccccc12`, for which the Potency was 11.2 µM (active).

On to `N#CC1=C(N)OC2=C(C(=O)CC(c3ccco3)C2)C1c1ccc(OCc2c(F)cccc2Cl)cc1` (centres undefined), for which the Potency entry was “inactive”.

As for `O=c1cc(O)c2ccccc2n1Cc1ccccc1F`, the Potency entry is “inactive”.

Regarding `CCCn1c(=O)c(C(=O)Nc2ccccc2C(=O)OCC)c(O)c2ccccc21`, the Potency result was “inactive”.

As for `CCn1ncc(C(=O)Nc2cc(C)on2)c1C`, the Potency result was “inactive”.

For the compound `Cc1ccc(S(=O)(=O)c2cc(OC(=O)c3ccco3)ccc2OC(=O)c2ccco2)cc1`, the Potency entry is “inactive”.

Turning to `CCCc1nc2c(=O)[nH]c3ccccc3c2o1`, the Potency entry was “inactive”.

Regarding `CN(C)/C=C(/C(=O)c1ccc(Cl)cc1)S(=O)(=O)c1ccc(Cl)cc1`, the Potency entry is “inactive”.

Consider `CCOC(=O)Cn1cnc2scc(-c3ccc(C)c(C)c3)c2c1=O`, for which the Potency entry is “inactive”.

For the compound `O=C(Nc1ccc(F)c(Cl)c1)c1cc(-c2ccco2)on1`, the Potency was 31.7 µM (active).

Consider `COc1ccc(OCCCn2ccnc2)cc1`, for which the Potency entry is “inactive”.

For `COC(=O)COc1ccc(C(C2C(=O)CC(C)(C)CC2=O)C2C(=O)CC(C)(C)CC2=O)cc1`, the Potency result is “inactive”.

For `CCCc1cc(=O)oc2c3c(c(Cl)cc12)OCN(CCCO)C3`, the Potency result is “inactive”.

On to `COc1ccc(CN2CCN(C(C)C(=O)N(C)Cc3cccc(F)c3)CC2)cc1OC` (centres undefined), for which the Potency entry is “inactive”.

Take `CCCC(=O)Nc1cccc(NC(=O)c2ccc([N+](=O)[O-])cc2Cl)c1`: the Potency entry is “inactive”.

For `O=C(Cn1nc(-c2ccccc2)ccc1=O)N1CCCCC1`, the Potency result is “inactive”.
